In article PMC11006913:

How the values were obtained:
Assay in all cases: PBM; 200 nM protein, PBS
Settings in all cases: dsDNA, one strand shown
ALX4 [1] = molecular target: ALX4 (Homo sapiens, UniProt Q9H161 200-286)
ALX4 [2] = molecular target: ALX4 (Homo sapiens, UniProt Q9H161 200-286, Q225E)
HOXB6 [3] = molecular target: HOXB6 (Homo sapiens, UniProt P17509 132-218, K202E)
HOXB6 [4] = molecular target: HOXB6 (Homo sapiens, UniProt P17509 132-218)
HOXB6 (Homo sapiens, UniProt P17509 132-218), sequence (P17509 132-218): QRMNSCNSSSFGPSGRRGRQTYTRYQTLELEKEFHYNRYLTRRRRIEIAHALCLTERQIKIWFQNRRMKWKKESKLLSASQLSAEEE

ALX4 (Homo sapiens, UniProt Q9H161 200-286, Q225E), sequence (Q9H161 200-286 Q225E): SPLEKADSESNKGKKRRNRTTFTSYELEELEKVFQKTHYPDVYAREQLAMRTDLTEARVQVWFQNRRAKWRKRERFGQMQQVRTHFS
ALX4 (Homo sapiens, UniProt Q9H161 200-286), sequence (Q9H161 200-286): as the sequence (Q9H161 200-286 Q225E) above, with E26Q counted along it
HOXB6 (Homo sapiens, UniProt P17509 132-218, K202E), sequence (P17509 132-218 K202E): as the sequence (P17509 132-218) above, with K71E counted along it

ACGCGGGA
binding signal (ALX4 [1]): 8.23 upbm affinity estimate (log intensity, higher = more binding, comparable within an allelic series) | binding signal (ALX4 [2]): 8.27 upbm affinity estimate (log intensity, higher = more binding, comparable within an allelic series)

GGAAGCCA
binding signal (ALX4 [1]): 8.23 upbm affinity estimate (log intensity, higher = more binding, comparable within an allelic series) | binding signal (ALX4 [2]): 8.17 upbm affinity estimate (log intensity, higher = more binding, comparable within an allelic series)

ATGATAAA
binding signal (ALX4 [1]): 10.4 upbm affinity estimate (log intensity, higher = more binding, comparable within an allelic series) | binding signal (ALX4 [2]): 9.81 upbm affinity estimate (log intensity, higher = more binding, comparable within an allelic series)

CGGCCGAC
binding signal (ALX4 [1]): 7.76 upbm affinity estimate (log intensity, higher = more binding, comparable within an allelic series) | binding signal (ALX4 [2]): 8.04 upbm affinity estimate (log intensity, higher = more binding, comparable within an allelic series)

CCTCCTAC
binding signal (ALX4 [1]): 7.75 upbm affinity estimate (log intensity, higher = more binding, comparable within an allelic series) | binding signal (ALX4 [2]): 8.06 upbm affinity estimate (log intensity, higher = more binding, comparable within an allelic series)

CGCCTTGA
binding signal (ALX4 [1]): 8.09 upbm affinity estimate (log intensity, higher = more binding, comparable within an allelic series) | binding signal (ALX4 [2]): 8.15 upbm affinity estimate (log intensity, higher = more binding, comparable within an allelic series)

CCGTAGCC
binding signal (ALX4 [1]): 8.11 upbm affinity estimate (log intensity, higher = more binding, comparable within an allelic series) | binding signal (ALX4 [2]): 8.21 upbm affinity estimate (log intensity, higher = more binding, comparable within an allelic series)

CCTAGGAC
binding signal (ALX4 [1]): 7.82 upbm affinity estimate (log intensity, higher = more binding, comparable within an allelic series) | binding signal (ALX4 [2]): 8.1 upbm affinity estimate (log intensity, higher = more binding, comparable within an allelic series)

CTTCCCGC
binding signal (ALX4 [1]): 8.12 upbm affinity estimate (log intensity, higher = more binding, comparable within an allelic series) | binding signal (HOXB6 [3]): 9.12 upbm affinity estimate (log intensity, higher = more binding, comparable within an allelic series) | binding signal (ALX4 [2]): 8.22 upbm affinity estimate (log intensity, higher = more binding, comparable within an allelic series) | binding signal (HOXB6 [4]): 9.02 upbm affinity estimate (log intensity, higher = more binding, comparable within an allelic series)

CCAGGACG
binding signal (ALX4 [1]): 8.2 upbm affinity estimate (log intensity, higher = more binding, comparable within an allelic series) | binding signal (ALX4 [2]): 8.31 upbm affinity estimate (log intensity, higher = more binding, comparable within an allelic series)

CTCCGGCC
binding signal (ALX4 [1]): 8.03 upbm affinity estimate (log intensity, higher = more binding, comparable within an allelic series) | binding signal (ALX4 [2]): 8.06 upbm affinity estimate (log intensity, higher = more binding, comparable within an allelic series)

CTCCCTTC
binding signal (ALX4 [1]): 7.88 upbm affinity estimate (log intensity, higher = more binding, comparable within an allelic series) | binding signal (ALX4 [2]): 8.19 upbm affinity estimate (log intensity, higher = more binding, comparable within an allelic series)

CCCTCACG
binding signal (ALX4 [1]): 8.1 upbm affinity estimate (log intensity, higher = more binding, comparable within an allelic series) | binding signal (ALX4 [2]): 8.28 upbm affinity estimate (log intensity, higher = more binding, comparable within an allelic series)

ATAACCTC
binding signal (ALX4 [1]): 9.88 upbm affinity estimate (log intensity, higher = more binding, comparable within an allelic series) | binding signal (ALX4 [2]): 9.24 upbm affinity estimate (log intensity, higher = more binding, comparable within an allelic series)

GGTTATCA
binding signal (ALX4 [1]): 9.51 upbm affinity estimate (log intensity, higher = more binding, comparable within an allelic series) | binding signal (ALX4 [2]): 9.1 upbm affinity estimate (log intensity, higher = more binding, comparable within an allelic series)

GACGCGGC
binding signal (ALX4 [1]): 8.04 upbm affinity estimate (log intensity, higher = more binding, comparable within an allelic series) | binding signal (ALX4 [2]): 8.07 upbm affinity estimate (log intensity, higher = more binding, comparable within an allelic series)

ATAAGCAC
binding signal (ALX4 [1]): 9.96 upbm affinity estimate (log intensity, higher = more binding, comparable within an allelic series) | binding signal (ALX4 [2]): 9.46 upbm affinity estimate (log intensity, higher = more binding, comparable within an allelic series)

TCCGATAA
binding signal (ALX4 [1]): 10.1 upbm affinity estimate (log intensity, higher = more binding, comparable within an allelic series) | binding signal (ALX4 [2]): 9.41 upbm affinity estimate (log intensity, higher = more binding, comparable within an allelic series)
